CHT inh: inhibitors of human choline transporter CHT. High affinity choline transporter 1 (Homo sapiens), Q9GZV3. CHT-expressing cells, membrane potential dye, choline response; stronger effect = lower value. B-score at 10 µM. 310,000 tested, 0.86% active. AID 488975, 2010;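 active = B-score over 3 SD under the library average, and starting fluorescence ratio not unusually high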;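 note: choline stimulus applied at its EC90 after an EC20 pre-addition; B-score computed on integrated fluorescence ratio after choline addition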
TMEM16A act: TMEM16A chloride channel activators or potentiators, primary screen, cell-based, HTS | HEK293 TMEM16A/YFP-H148Q/I152L, iodide quench fluorescence; stronger effect = lower value | B-score at 10 µM | 340,000 tested, 0.3% active;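 active = fluorescence-ratio B-score plate-corrected deviation score at least 3 library SD below zero, with starting fluorescence score within 5 deviations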;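 note: channel opened by trigger with iodide after compound preincubation; score built on the fluorescence ratio of max minus min over baseline; more negative score means more quench and so TMEM16A activation or potentiation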
Target sequence (Q8BHY3 whole entry, looked up): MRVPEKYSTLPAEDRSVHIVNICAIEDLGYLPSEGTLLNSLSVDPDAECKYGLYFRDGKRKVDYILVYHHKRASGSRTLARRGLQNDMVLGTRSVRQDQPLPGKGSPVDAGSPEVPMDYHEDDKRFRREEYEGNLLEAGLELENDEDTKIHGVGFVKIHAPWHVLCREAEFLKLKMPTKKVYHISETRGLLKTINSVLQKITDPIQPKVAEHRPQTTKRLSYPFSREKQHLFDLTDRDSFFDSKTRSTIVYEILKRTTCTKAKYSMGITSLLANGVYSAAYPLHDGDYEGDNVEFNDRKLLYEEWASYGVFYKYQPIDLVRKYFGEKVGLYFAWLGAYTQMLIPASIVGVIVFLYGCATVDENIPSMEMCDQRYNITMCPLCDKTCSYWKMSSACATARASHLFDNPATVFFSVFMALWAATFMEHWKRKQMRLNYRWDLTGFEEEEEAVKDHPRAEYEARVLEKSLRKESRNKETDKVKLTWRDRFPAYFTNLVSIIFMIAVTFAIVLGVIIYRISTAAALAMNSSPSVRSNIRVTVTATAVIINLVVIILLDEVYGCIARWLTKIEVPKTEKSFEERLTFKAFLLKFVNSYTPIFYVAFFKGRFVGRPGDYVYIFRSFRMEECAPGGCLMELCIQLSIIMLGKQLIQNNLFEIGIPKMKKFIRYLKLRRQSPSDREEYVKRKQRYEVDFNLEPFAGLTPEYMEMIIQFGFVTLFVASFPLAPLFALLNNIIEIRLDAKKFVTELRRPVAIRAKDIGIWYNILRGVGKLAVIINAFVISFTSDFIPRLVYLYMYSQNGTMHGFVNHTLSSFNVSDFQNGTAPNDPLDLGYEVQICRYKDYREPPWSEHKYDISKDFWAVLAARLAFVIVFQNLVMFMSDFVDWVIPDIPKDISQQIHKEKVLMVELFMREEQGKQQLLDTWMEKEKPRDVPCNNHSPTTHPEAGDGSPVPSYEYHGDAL
TMEM16A inh: TMEM16A chloride channel inhibitors, primary screen, cell-based, HTS. HEK293 TMEM16A/YFP iodide influx fluorescence, ionomycin. 310,000 tested, 1.2% active. Anoctamin-1 (Mus musculus), Q8BHY3. normalized B-score (activity score, 25-100; higher = stronger inhibition) at 10 µM;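 active = ratio plate-corrected score three or more library SD toward inhibition, starting fluorescence score within five deviations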;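 note: score derived from kinetic fluorescence span divided by baseline fluorescence per well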
CHT allo act: CHT positive allosteric modulators, primary screen, cell-based, membrane potential dye, choline EC20; CHT-expressing cells; stronger effect = higher value; LV-AA mutant CHT in HEK293 cells; AID 488977, 2010; 310,000 tested, 0.49% active; B-score at 10 µM; High affinity choline transporter 1 (Homo sapiens), Q9GZV3;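 active = initial fluorescence not abnormally high and integrated response B-score, plate-corrected, over 3 SD above library mean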
TMEM16A reconf: TMEM16A chloride channel inhibitors, confirmation, cell-based, re-confirmation; 2,300 tested, 39% active; HEK293 TMEM16A/YFP-H148Q, iodide quench fluorescence; ionomycin added to raise cell calcium; AID 652189, 2013; shares compounds with TMEM16A inh; inhibition, % at 10 µM;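 active = mean duplicate percent inhibition, scaled so buffer wells are 0 and the reference blocker 100, over three buffer SD above buffer mean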
HEK293 Ca mobil: calcium mobilization in TMEM16A/YFP HEK293 cells, confirmation, counter-screen for TMEM16A inhibitor project; Fluo4 calcium mobilization; calcium response (% of ionomycin), % at 10 µM; 2,300 tested, 2% active; shares compounds with TMEM16A inh;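 active = duplicate-averaged calcium signal over 20% of the ionomycin maximum, relative to buffer baseline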;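 note: each well's signal is peak minus trough fluorescence divided by its pre-addition baseline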
Parental YFP cnt: iodide YFP quench changes in parental YFP-HEK293, counter-screen for TMEM16A inhibitor project, cell-based; YFP ratio F(max-min)/F0 at 10 µM; ionomycin; 2,300 tested, under 10 active; shares compounds with TMEM16A inh; AID 652233, 2013;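 active = yellow fluorescent protein signal ratio exceeding the buffer control mean by over 5 SD of those controls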;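 note: ratio is mean of duplicate wells from kinetic YFP trace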
ClC-1 rat inh: ClC-1 chloride channel inhibition, selectivity assay for TMEM16A inhibitor project, cell-based, voltage-dependent ClC-1 | shares compounds with TMEM16A inh | CHO ClC-1-YFP, iodide influx fluorescence quench; iodide control reads 0, buffer control 100 | ratio percent, % at 10 µM | 2,300 tested, under 10 active | AID 652236, 2013;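 active = duplicate-mean ratio percent above the mean of iodide-only control wells, which defines zero, plus 5 of their SD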;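 note: higher percent means stronger block of ClC-1 iodide influx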
Of the large screens only hits and unclear results are named; the others gave an inactive call (follow-up assays come after a bar, where shown). Shown are actives, neighbours in structure and some others; about 2.4% of the full set was active somewhere.

COc1cccc2c1C(=O)C=C(C)C2=O	TMEM16A inh 25 | TMEM16A reconf inactive | HEK293 Ca mobil 24% | Parental YFP cnt inactive | ClC-1 rat inh inactive
Cc1ccc(C(=O)N[C@H](C(=O)OCc2cc(=O)n3c(n2)sc2ccccc23)C(C)C)cc1	none
O=C(Nc1nc(-c2ccc(F)c(F)c2)cs1)c1ccc(OCC2CCCO2)cc1 (configuration not stated)	TMEM16A inh 25 | TMEM16A reconf inactive | HEK293 Ca mobil inactive | Parental YFP cnt inactive | ClC-1 rat inh inactive
CCC(CO)Oc1cc(NCc2ccccc2Cl)c2ncn(C(C)C)c2c1 (configuration not stated)	none (no result: CHT inh, TMEM16A inh, CHT allo act)
CC(C)c1ccccc1OCC(=O)NCC(c1cccs1)N1CCOCC1 (configuration not stated)	TMEM16A inh 100 | TMEM16A reconf 34% | HEK293 Ca mobil inactive | Parental YFP cnt inactive | ClC-1 rat inh inactive
Cc1ccnc(Nc2nc(-c3ccc(O)c(O)c3)cs2)c1	TMEM16A inh 25 | TMEM16A reconf inactive | HEK293 Ca mobil inactive | Parental YFP cnt inactive | ClC-1 rat inh inactive
O=C1CC/C=C\C[C@@H](CC(=O)N(CCO)Cc2ccccc2)C(=O)N[C@H](Cc2ccccc2)CO1	none (no result: CHT inh, TMEM16A inh, CHT allo act)
COc1ccc(Nc2ncnc3ccccc23)cc1	none
CCC1(C(=O)O)NC(c2cc(OC)ccc2O)C2C(=O)N(Cc3ccccc3)C(=O)C21 (configuration not stated)	none
O=C(O)c1cc([N+](=O)[O-])ccc1NCc1cccnc1	none
Cc1ccc(-c2c[n+]3c(n2-c2ccccc2)CCC3)cc1	none
O=C1CN(C(=O)N[C@@H](Cc2ccccc2)C(=O)N[C@H](Cc2ccccc2)C(=O)O)c2ccccc2N1	none
CN(C(=O)COC(=O)CNC(=O)c1ccc(Cl)cc1Cl)c1ccccc1	none
Cn1nc(CC(=O)Nc2ccc3c(c2)OCCO3)c2ccccc2c1=O	TMEM16A inh 25 | TMEM16A reconf inactive | HEK293 Ca mobil inactive | Parental YFP cnt inactive | ClC-1 rat inh inactive
CCC(=O)NC(Nc1ccccn1)(C(=O)OC)C(F)(F)F (configuration not stated)	none
CN(C(=O)c1ccc(S(=O)(=O)c2cccc(Cl)c2)c([N+](=O)[O-])c1)C1CCCCC1	TMEM16A inh 25 | TMEM16A reconf inactive | HEK293 Ca mobil inactive | Parental YFP cnt inactive | ClC-1 rat inh inactive
COc1cccc(/C=C2\N=C(c3c(-c4ccccc4)noc3C)OC2=O)c1OC	none
COc1cccc(NC(=O)CN(C)C(=O)c2cccc(S(=O)(=O)N3CCN(c4ccc(F)cc4)CC3)c2)c1	TMEM16A inh 100 | TMEM16A reconf inactive | HEK293 Ca mobil inactive | Parental YFP cnt inactive | ClC-1 rat inh inactive
COc1ccccc1OCc1ccc(C(=O)Nc2ccncc2)o1	TMEM16A inh 100 | TMEM16A reconf 34.5% | HEK293 Ca mobil inactive | Parental YFP cnt inactive | ClC-1 rat inh inactive
Cc1ccccc1-c1cc(-c2ccccc2O)n[nH]1	TMEM16A inh 25 | TMEM16A reconf inactive | HEK293 Ca mobil inactive | Parental YFP cnt inactive | ClC-1 rat inh inactive
Cc1ccc(COc2ccccc2C(=S)N2CCCC2)cc1	TMEM16A inh 25 | TMEM16A reconf inactive | HEK293 Ca mobil inactive | Parental YFP cnt inactive | ClC-1 rat inh inactive
Cc1cc(C)n2nc(-c3ccsc3-n3c(C)ccc3C)cc2n1	none
CC(C)C1Oc2ccccc2C(=O)N(CC(=O)c2ccc3c(c2)OCCO3)C1=O (configuration not stated)	none
CCN(CC)C(=O)COc1ccc2oc(C)c(C(=O)OC(C)C)c2c1	none | TMEM16A reconf inactive | HEK293 Ca mobil inactive | Parental YFP cnt inactive | ClC-1 rat inh inactive
CC(C(=O)NCC1CCCCC1)N1CCN(S(=O)(=O)/C=C/c2ccccc2)CC1 (configuration not stated)	none
COc1ccc2[nH]c3c(N4CCN(Cc5ccc6c(c5)OCO6)CC4)ncnc3c2c1	none
COc1ccc(NC(=O)Cn2nnc(-c3ccccc3NS(=O)(=O)c3ccccc3)n2)cc1	TMEM16A inh 100 | TMEM16A reconf 38% | HEK293 Ca mobil inactive | Parental YFP cnt inactive | ClC-1 rat inh inactive
Cc1ccccc1C1CC(c2cccs2)Nc2nnnn21 (configuration not stated)	none
Cc1nnc(SCC(=O)Nc2ccc3c(c2)OCO3)n(N)c1=O	none
Cc1ccc(CNC(=O)CN(Cc2cccs2)C(=O)C2(C)CC(=O)N=C3C=CC=CN32)cc1 (configuration not stated)	none
CCOC(=O)c1nnn(-c2nonc2-n2cccc2)c1CN1CCCCC1	TMEM16A act -6.9, TMEM16A inh 100 | TMEM16A reconf inactive | HEK293 Ca mobil inactive | Parental YFP cnt inactive | ClC-1 rat inh inactive
Cc1c(N=Nc2c(-c3ccc([N+](=O)[O-])cc3)[nH]n(C(N)=S)c2=O)cccc1[N+](=O)[O-]	none (no result: CHT inh, TMEM16A inh, CHT allo act)
O=C(c1cc(COc2cccc3cnccc23)on1)N1CCCC(CCCO)C1 (configuration not stated)	TMEM16A inh 25 | TMEM16A reconf 40% | HEK293 Ca mobil inactive | Parental YFP cnt inactive | ClC-1 rat inh inactive
CCc1c(C(=O)Nc2nnc(C3CC3)s2)csc1C	TMEM16A inh 100 | TMEM16A reconf inactive | HEK293 Ca mobil inactive | Parental YFP cnt inactive | ClC-1 rat inh inactive
COc1ccc(OC)c(NC(=O)C2C3CCC(C3=C(C)C)C2C(=O)O)c1 (configuration not stated)	none
CC(=O)c1cccc(NC(=O)NCCc2c[nH]c3ccccc23)c1	none
CCOc1cc(/C=C2/C(=O)N(c3ccccc3)N=C2C)ccc1OC(=O)c1cccs1	TMEM16A inh 25 | TMEM16A reconf inactive | HEK293 Ca mobil inactive | Parental YFP cnt inactive | ClC-1 rat inh inactive
COc1cc(C(=O)ON=C2C(C)=CC(=O)C=C2C)cc(OC)c1OC	TMEM16A inh 100 | TMEM16A reconf inactive | HEK293 Ca mobil inactive | Parental YFP cnt inactive | ClC-1 rat inh inactive
O=C(NC1CCCCC1)c1ccc(S(=O)(=O)c2ccccc2Cl)c([N+](=O)[O-])c1	none (no result: TMEM16A act)
CC1(c2ccccc2)O[C@@H]2C[C@H]3[C@@H]4CCC5=CC(=O)C=C[C@]5(C)[C@@]4(F)[C@@H](O)C[C@]3(C)[C@]2(C(=O)CO)O1 (some centres not stated)	none
